Our source for the composite z-score values is PubChem BioAssay.

The assay is described as follows: probe aLefty1 binding on compound microarray – biochemical, small-molecule microarray, 635/667 nm fluorescence, primary screen (AID 1153).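 Further: score merges spot fluorescence with signal-to-noise ratio from the scanned slide images.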 The note with it: higher = more signal.
The molecule `COc1ccc([Si](C)(C)[C@@H]2[C@@H](CCO)O[C@]3(C(=O)N(Cc4ccc(NC(C)=O)cc4)c4ccccc43)[C@H]2C)cc1` displayed a composite z-score of 0.16. With `CCCCC(=C=CC[C@H](O)c1ccccc1OCCO)C[C@H](O)COCc1ccccc1` the figure was -0.0544. On to `COC(=O)[C@H]1COC(c2ccc(OCCCO)cc2)=N1`, for which the composite z-score worked out at 0.245.

As to `CC(C)C[C@@H]1NC(=O)[C@H]2C[C@@H](C(=O)NCCCCCCN(C)C)[C@@H](c3cccc(OCCO)c3)N2C1=O`, the composite z-score was 0.0816.

As for `O=C1O[C@@H](c2ccccc2)[C@@H](c2ccccc2)N2[C@@H](c3ccccc3OCCO)[C@]3(C(=O)Nc4ccc(C#CCCO)cc43)[C@@H](C(=O)O)[C@H]12`, the composite z-score was 1.66. In the case of `CC(C)NC(=O)[C@@]1(C)c2ccccc2C(=O)N(Cc2cc(F)cc(C(F)(F)F)c2)[C@H]1c1ccc(CO)cc1`, the composite z-score was -0.21.

`O=C1O[C@@H](c2ccccc2)[C@@H](c2ccccc2)N2[C@@H](c3ccc(OCCO)cc3)[C@]3(C(=O)Nc4ccccc43)[C@@H](C(=O)N3CCN(c4ncccn4)CC3)[C@H]12` registered a composite z-score of -0.0347.

Molecule `CCc1cc2c(nc1CC)CCN(CCC(C)=NOC[C@@H](O)[C@H]1O[C@@H]3OC(C)(C)O[C@@H]3[C@H]1O)C2` gave a composite z-score of -0.179.

`C=CC[C@@H]1C=C[C@H](ON=C(C)CCN2CCc3nc(CC)c(CC)cc3C2)[C@@H](CO)O1` showed a composite z-score of 0.288.

`CN(C)CCCNC(=O)[C@@H]1c2ccccc2C(=O)N(Cc2cc(F)cc(C(F)(F)F)c2)[C@H]1c1ccc(CO)cc1` showed a composite z-score of -0.0818. With `O=C1[C@H]2[C@H]3[C@H](O)[C@H](O)CC(=NOC[C@@H](O)COCc4ccco4)[C@H]3CC[C@H]2C(=O)N1c1cccc(Oc2ccccc2)c1`, the composite z-score was -0.353. As to `CS(=O)(=O)CCOC(=O)C1=CC(CCCO)=CC(c2cccs2)N(Cc2cccc(OC(F)(F)F)c2)C=C1C(=O)OCCS(C)(=O)=O` (centres undefined), the composite z-score amounted to 0.217.

With `CC(CCC(=O)OC[C@H]1O[C@H](C#Cc2ccccc2)C=C[C@@H]1Oc1ccc(C)cc1)=NO[C@@H](C)c1cn([C@H](CO)Cc2ccccc2)nn1`, the composite z-score was -0.247. For `COc1ccc(O[C@H]2C=C[C@@H](c3ccccc3)O[C@@H]2COC(=O)CCC(C)=NO[C@@H](C)c2cc(-c3c(C)cc(C)cc3C)no2)cc1` the value was -0.378; for `CC(C)[C@@H](OCc1ccccc1)[C@H](C)C=NO[C@H](C)c1cn([C@H](CO)Cc2ccccc2)nn1`, -0.448. In turn, `COc1cccc([C@H]2Oc3ccc(OC)cc3C(=NOC(C)CN3CCCc4nc(C)c(C)cc43)[C@@H]2O)c1` (some centres undefined) yielded a composite z-score of 0.0809. Take `O=C1C[C@@H](O)[C@@H](O)[C@@H]2[C@@H]3C(=O)N(C4CCCCC4)C(=O)[C@@H]3CC[C@H]12`: the composite z-score was -0.103.

`COc1ccc([Si](C)(C)[C@H]2[C@H](CC(=O)N3CCC[C@H]3CO)O[C@@]3(C(=O)N(Cc4cccc(N5C(=O)COc6ccccc65)c4)c4ccccc43)[C@@H]2C)cc1` came in with a composite z-score of 0.169. `CC(C)NC(=O)[C@@]1(c2ccc([N+](=O)[O-])cc2)CC(=O)N(CC23CC4CC(CC(C4)C2)C3)[C@@H]1c1ccc(CO)cc1I` returned a composite z-score of 0.167. As to `C=CCOC(=O)[C@H]1[C@@H]2C(=O)O[C@@H](c3ccccc3)[C@@H](c3ccccc3)N2[C@@H](c2ccc(OCCOC(=O)[C@H]3C[C@H]4C(=O)N5CCC[C@H]5C(=O)N4[C@H]3c3cccc(OCCO)c3)cc2)[C@]12C(=O)Nc1ccc(I)cc12`, the composite z-score worked out at 1.72. `CC(C)CN1CCc2nc(-c3ccccc3)c3c(c2CC1)CO[C@@H](C)C3` returned a composite z-score of 0.0981. `CC(C)OC(=O)C=C1C[C@@H](c2ccc(C#N)cc2)O[C@@H](c2ccc(C#N)cc2)O1` yielded a composite z-score of 0.474. `C=CC[C@@H]1C=C[C@H](ON=C[C@@H](OC)[C@H](C)C=CCC(=O)OC)[C@@H](CO)O1` yielded a composite z-score of 0.0533. `CN1C(=O)C2C(C1=O)C1C=C(CCCO)C2C(c2ccc(CN3CCCC3)cc2)N1C` (centres undefined) returned a composite z-score of 0.0811. Molecule `COCC(=C=CC[C@@H](O)c1ccccc1OCCO)CCO` yielded a composite z-score of -0.0501. The molecule `COCCOC(=O)N1C(=O)[C@@]2(c3cc(C#CCNC(N)=O)ccc31)[C@H](c1ccc(O)cc1)N1[C@H](c3ccccc3)[C@H](c3ccccc3)OC(=O)[C@H]1[C@@H]2C(=O)N1CCCCCCC1` displayed a composite z-score of -0.0779. `C=C(/C(=C/C[C@H](OC(=O)c1ccncc1)c1ccc(OCCO)cc1)c1cnc2ccccc2c1)C(C)C` registered a composite z-score of 0.188. With `Cc1cc2c(c(=O)o1)[C@H](O)[C@H]1O[C@H]1C2=O` the figure was -0.237.

`COC(=O)[C@@H]1CC[C@H](C)[C@@H](c2ccc(C)cc2)N1C(=O)c1ccc(C=NOC[C@@H](O)COCc2ccco2)cc1`: the composite z-score is -0.255.
